The list is a sample of the results.
aSyn UTR act – Activators working through SNCA 5'UTR binding (MLPCN); AID 1814; alpha-synuclein 5'UTR reporter, activators screen; hit rate 7.1% among 300,000; activity score, % (tested at 7.5 µM), hits read low; in the data active = activity score below about -60%
The depositor's hits bear a star.

SMILES	aSyn UTR act
Cc1cccc(NC(=S)NC(=O)c2ccc(Br)o2)c1C	-74*
CC(=O)c1ccc2c(c1)Cc1cc(C(C)=O)ccc1-2	-125*
CC1CN(C(=O)c2cccc(COc3ccc(Br)cc3)c2)CC(C)O1 (configuration not stated)	-104*
CC(=O)N(c1ccccc1)c1nnc(-c2cnc(C)cn2)s1	-83*
COc1ccc(Br)cc1/C=C/C(=O)Nc1ccc(C)cc1	-86*
O=C(Nc1nnc(C23CC4CC(CC(C4)C2)C3)s1)c1ccco1	-89*
Fc1ccc(-c2nnc(SCc3cccnc3)o2)cc1	-76*
COc1cc(C(=O)Nc2ccc3c(c2)OCCO3)ccc1OC(C)C	-163*
CCN1CCN(c2cc(C)c3cc(NC(=O)c4cccc(OC)c4)ccc3n2)CC1	-124*
O=C1c2ccccc2CN1c1ccccc1	-107*
Cc1ccc(CNC(=O)Nc2cccs2)cc1	-115*
Cc1occc1C(=O)N=Nc1c(O)n(C)c2ccccc12	-247*
CC(C)c1cc(C(C)C)c(S(=O)(=O)N2c3ccccc3[C@]3(Br)C[C@H]4C(=O)N[C@@H](Cc5ccccc5)C(=O)N4[C@H]23)c(C(C)C)c1	65
C=CCN(C(=O)CN1CCCCC1)c1nc(-c2ccccc2)cs1	-110*
Cc1ccc(C)c(OCC(=O)O/N=C(\N)c2ccccn2)c1	-131*
Cc1ccc(-c2ccc(/C=C3\SC(N4CCOCC4)=NC3=O)o2)cc1	-72*
O=C(NCCSc1ccccc1)c1ccccc1Cl	-82*
CC(C)c1ccc(C2C3CSCC=C3C(C#N)=C(N)C2(C#N)C#N)cc1 (configuration not stated)	-84*
Clc1ccccc1-c1ncc2ccccn12	-98*
S=C(Nc1ccc2c(c1)OCO2)Nc1ccc2c(c1)OCO2	-107*
Cc1nc2cc(NC(=O)NCCC3=CCCCC3)ccc2o1	-151*
Clc1ccccc1/C=C/c1nc(-c2ccccn2)no1	104
O=C(Cn1ncc(Cl)c(Cl)c1=O)N1CCN(Cc2ccccc2)CC1	-71*
CCc1[nH]nc(C(=O)N/N=C/c2ccncc2)c1C	-70*
O=C(Nc1cccc(O)c1)c1ccc(NC(=O)C2CCCO2)cc1 (configuration not stated)	-98*
SMILES	aSyn UTR act
CCc1ccc(Nc2ncnc3nc[nH]c23)cc1	-70*
Cc1ccc(-c2csc(/C(C#N)=C(\O)CCl)n2)cc1	-96*
COC(=O)c1ccc(NC(=O)Nc2ccccc2C)cc1	-107*
Cc1[nH]c2ccccc2c1C(=O)CSc1ccccc1	-86*
CCCc1ccc(-c2cc(C(=O)Nc3ccc([N+](=O)[O-])cn3)c3ccccc3n2)cc1	-90*
CSc1ccc(NC(=O)NCc2ccccc2)cc1	-152*
O=c1oc2ccccc2cc1-c1nnc(-c2cccc(Br)c2)o1	-98*
Cn1c(=O)c2c(nc(NCc3ccco3)n2C/C=C/c2ccccc2)n(C)c1=O	90
CCn1c(-c2cc(-c3ccc(OC(C)C)cc3)nc3ccccc23)n[nH]c1=S	-104*
CCc1cc(C=C(Cl)Cl)oc(=O)c1C	-117*
O=C(Nc1ccccc1)c1ccc(OC(=O)c2cc3ccccc3o2)cc1	-84*
Cc1[nH]c2ccccc2c1C(=O)/C=C/c1ccccc1	-98*
O=C(NC(=S)Nc1ccc(CN2CCCCC2)cc1)c1cc2ccccc2o1	-68*
CCOc1ccc(-c2cc(CCCC(=O)NCc3ccc(C)cc3)no2)cc1	81
CCS(=O)(=O)c1ccc(O)c(NC(=O)/C=C/c2ccccc2)c1	-110*
Cc1cc(C)c2c(N)c(C(=O)Nc3cccc(C)c3C)sc2n1	-268*
Cc1ccc(C(=O)NCCC(=O)N2CCOCC2)cc1	-101*
O=C(COc1ccc2ccccc2c1Br)Nc1ncn[nH]1	-68*
CCc1ccc(/C(C)=N\Nc2ccc([N+](=O)[O-])cc2)cc1	-137*
Cc1cccn2cc(-c3ccc(F)cc3)nc12	-88*
Cc1cc(C(=O)Nc2cccc(C(=O)O)c2)oc1C	87
COc1cc(-c2cc(=O)c3c(O)c(OC)c(OC)c(O)c3o2)ccc1O	87
O=C(Nc1c(Cl)ccc2nsnc12)c1ccc([N+](=O)[O-])o1	-203*
C=CCc1cccc(CNc2cnc3ccccc3c2)c1O	-94*
Cc1ccc(C(=O)Nc2ccc(-c3csc(C)n3)cc2)cc1	-138*
SMILES	aSyn UTR act
CCCCCc1nnc(NC(=O)C2=COCCO2)s1	-110*
CN(C)C(=O)c1cc(C(=O)c2ccc(F)cc2F)c[nH]1	-72*
Clc1ccccc1Cn1nnc2c(N3CCOCC3)nc(C3CC3)nc21	55
COc1ccccc1OCc1ccc(C(=O)Nc2ccccc2F)cc1	-75*
O=C(c1ccccc1)c1ccc2cc(O)ccc2c1	-231*
CCCCN(CC)CCCNC(=O)c1cc2c(=O)n(CC)c3ccccc3c2s1	-321*
N#CCn1cc(/C=N/NC(=O)c2cc3c(ccc4ccccc43)o2)c2ccccc21	-112*
Cc1ccc(OCC(=O)N2CCc3ccccc32)cc1	-121*
CCS(=O)(=O)N1Cc2ccccc2CC1C(=O)Nc1nc2c(C)cccc2s1 (configuration not stated)	-69*
Clc1cc(Cl)c2nc(N3CCCC3)sc2c1	-103*
CC(C)Cc1nnc(NC(=O)C23CC4CC(CC(C4)C2)C3)s1	-103*
Cc1ccc(-c2onc3ccc(C4OCCO4)cc23)cc1	-100*
N#Cc1cc2c([nH]c1=S)CCCCCC2	-71*
